From PubChem BioAssay
Active and inactive are the calls of the source. Unless noted, no rule for the calls is given here.

Columns and labels:
[1] = A549 cell viability effects, profiling panel, calcein-AM fluorescence, 48 h, basal (AID 1162); conditions: higher = more signal; also: test concentration not given here
[2] = adipocyte viability effects, profiling panel, cell-based, 3T3-L1 adipocytes, calcein-AM fluorescence, 48 h, basal (AID 1163); conditions: 3T3-L1 adipocytes viability, higher = more signal; also: test concentration not given here
[3] = HepG2 cell viability effects, profiling panel, calcein-AM fluorescence, 48 h, basal (AID 1164); conditions: higher = more signal; also: test concentration not given here
[4] = MM1S cell viability effects, profiling panel, calcein-AM fluorescence, 48 h, basal (AID 1165); conditions: higher = more signal;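 also: viability of MM1S multiple myeloma cells under basal unstimulated conditions; test concentration not given here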
[5] = basal RPMI8226 viability, no added stimulus, profiling panel, cell-based, calcein-AM fluorescence, 48 h, PK04 Diversity Set (AID 1166); conditions: RPMI8226 myeloma viability, higher = more signal;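 also: cells grown under basal conditions without added stimulus; test concentration not given here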
[6] = basal HepG2 mitochondrial membrane potential changes, profiling panel, cell-based, JC-1 fluorescence, 24 h, 100 nL compound (AID 1167); conditions: higher = more signal; also: test concentration not given here
[7] = basal 3T3-L1 adipocyte mitochondrial potential changes, profiling panel, cell-based, JC-1 fluorescence, 3T3-L1 adipocytes, 24 h, 100 nL compound (AID 1168); conditions: JC-1 mitochondrial fluorescence, higher = more signal, called active from +8 up or from −8 down; also: test concentration not given here
[8] = basal RPMI8226 mitochondrial membrane potential changes, profiling panel, cell-based, JC-1 fluorescence, 24 h, 100 nL compound (AID 1169); conditions: RPMI8226 myeloma, JC-1 mitochondrial potential fluorescence, higher = more signal; also: test concentration not given here
[9] = basal MM1S mitochondrial membrane potential changes, profiling panel, cell-based, JC-1 fluorescence, 24 h, 100 nL compound (AID 1170); conditions: higher = more signal; also: test concentration not given here
[10] = A549 lung cancer cell viability effects, profiling panel, resazurin fluorescence, 24 h, PK04 Diversity Set (AID 1171); conditions: higher = more signal, called active from +8 up or from −8 down; also: test concentration not given here
[11] = HepG2 liver cancer cell viability effects, profiling panel, resazurin fluorescence, 24 h, PK04 Diversity Set (AID 1172); conditions: higher = more signal; also: test concentration not given here
[12] = basal S. cerevisiae growth modulation, no modifier, primary screen, OD600, strain BY4716, 24 h, basal condition (AID 1173); conditions: OD600, 24 h, higher = more signal, called active from +8 up or from −8 down
[13] = MM1S myeloma cell viability, profiling panel, resazurin fluorescence, basal, 24 h, PK04 Diversity Set (AID 1174); conditions: higher = more signal, called active from +8 up or from −8 down;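 also: MM1S multiple myeloma cell line; test concentration not given here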
[14] = target: Dihydroorotate dehydrogenase (quinone), mitochondrial (Plasmodium falciparum (isolate 3D7)) (UniProt Q08210); experiment: PfDHODH enzyme inhibitors, primary screen, biochemical, C-terminal His tag, absorbance 600 nm (AID 1175); conditions: DCIP absorbance 600 nm, higher = more signal, called active from +8 up or from −8 down;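 also: recombinant parasite enzyme with a five histidine tag at its C terminus; test concentration not given here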
[15] = P. aeruginosa biofilm formation inhibitors, primary screen, strain PAO1, LB-PBS medium, absorbance 600 nm (AID 1176); also: test concentration not given here; conditions: P. aeruginosa PAO1 growth/biofilm, A600, 12 h; higher = more signal
[16] = S. cerevisiae RM11-1a growth modifiers, primary screen, strain RM11-1a, OD600, basal, 24 h (AID 1177); conditions: OD600, 24 h, higher = more signal, called active from +8 up or from −8 down;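 also: cultures grown under basal conditions with no added stressor; test concentration not given here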
[17] = E. coli acrAB mutant growth effects, primary screen, E. coli filamentation inducers, strain DRC39, OD650, 24 h (AID 1178); conditions: higher = more signal, called active from +8 up or from −8 down;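 also: growth measured as culture turbidity by optical density at 650 nm; test concentration not given here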
[18] = E. coli acrAB mutant growth effects, primary screen, E. coli filamentation inducers, strain DRC39, OD650, 48 h (AID 1179);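 also: screen aims at cell division blockers that make cells filament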; conditions: E. coli DRC39 delta-acrAB growth, higher = more signal, called active from +8 up or from −8 down
[19] = RPMI8226 myeloma cell viability, profiling panel, resazurin fluorescence, basal, 24 h, PK04 Diversity Set (AID 1180); conditions: higher = more signal;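 also: RPMI8826 multiple myeloma cell line at 5000 cells per well; test concentration not given here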
[20] = target: E3 ubiquitin-protein ligase XIAP (Homo sapiens) (UniProt P98170); experiment: XIAP binders, primary screen, biophysical, small-molecule microarray, fluorescence 635 nm (AID 1181); conditions: small-molecule microarray binding, higher = more signal;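 also: score merges 667 nm emission and signal to noise over triplicate slides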
Chain of E3 ubiquitin-protein ligase XIAP (Homo sapiens) (P98170 whole entry, looked up): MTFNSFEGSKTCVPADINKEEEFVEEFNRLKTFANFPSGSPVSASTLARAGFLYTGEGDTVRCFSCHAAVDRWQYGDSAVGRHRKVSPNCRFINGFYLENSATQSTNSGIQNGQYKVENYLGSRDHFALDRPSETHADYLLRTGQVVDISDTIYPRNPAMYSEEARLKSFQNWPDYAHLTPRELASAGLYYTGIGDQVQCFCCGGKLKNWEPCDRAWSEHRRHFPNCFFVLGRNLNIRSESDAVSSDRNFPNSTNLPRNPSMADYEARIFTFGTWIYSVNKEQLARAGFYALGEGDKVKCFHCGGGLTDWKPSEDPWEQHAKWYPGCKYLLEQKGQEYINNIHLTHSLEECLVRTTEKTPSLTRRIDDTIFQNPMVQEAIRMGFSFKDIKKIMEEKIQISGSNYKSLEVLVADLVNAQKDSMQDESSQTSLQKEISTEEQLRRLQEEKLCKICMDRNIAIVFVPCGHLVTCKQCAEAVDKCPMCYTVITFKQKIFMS

Chain of Dihydroorotate dehydrogenase (quinone), mitochondrial (Plasmodium falciparum (isolate 3D7)) (Q08210 whole entry, looked up): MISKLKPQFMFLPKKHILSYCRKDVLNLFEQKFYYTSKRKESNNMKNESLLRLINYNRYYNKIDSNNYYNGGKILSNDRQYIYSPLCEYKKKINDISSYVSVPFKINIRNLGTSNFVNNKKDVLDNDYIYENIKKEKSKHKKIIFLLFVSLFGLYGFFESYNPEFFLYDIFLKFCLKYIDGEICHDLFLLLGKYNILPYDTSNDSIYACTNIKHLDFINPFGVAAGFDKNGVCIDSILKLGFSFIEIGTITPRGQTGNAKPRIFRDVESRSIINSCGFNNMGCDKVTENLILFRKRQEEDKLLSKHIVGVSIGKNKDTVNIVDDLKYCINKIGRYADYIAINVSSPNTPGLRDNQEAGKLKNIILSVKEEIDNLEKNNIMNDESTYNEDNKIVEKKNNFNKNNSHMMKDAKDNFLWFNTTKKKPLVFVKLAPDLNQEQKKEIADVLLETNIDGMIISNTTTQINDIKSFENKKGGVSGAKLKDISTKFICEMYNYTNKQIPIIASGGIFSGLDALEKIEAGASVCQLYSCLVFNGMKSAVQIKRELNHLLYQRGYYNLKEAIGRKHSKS

SMILES: CC(C)C[C@@H]1NC(=O)[C@H]2C[C@@H](C(=O)NCCCCCC[N+](C)(C)C)[C@@H](c3ccc(O)cc3)N2C1=O
- z-score [1]: -0.547
- z-score [2]: -0.304
- z-score [3]: -1.01
- z-score [4]: -0.0171
- z-score [5]: 0.0824
- z-score [6]: -0.575
- z-score [7]: 0.177 (inactive)
- z-score [8]: -0.342
- z-score [9]: -0.958
- z-score [10]: 1.09 (inactive)
- z-score [11]: 1.27
- z-score [12]: -0.213 (inactive)
- z-score [13]: 0.771 (inactive)
- composite z-score [14]: -1.51 (inactive)
- z-score [15]: -1.04 (inactive)
- z-score [16]: 0.817 (inactive)
- z-score [17]: 0.385 (inactive)
- z-score [18]: 0.19 (inactive)
- z-score [19]: 0.985
- composite z-score [20]: -0.176

SMILES: CC(C)=C1C(=O)C(c2ccccc2)=C2CN3C(=O)N(CCc4ccccc4)C(=O)[C@]3(Cc3ccccc3)[C@H]21
- z-score [1]: -0.778
- z-score [2]: 0.66
- z-score [3]: 0.0577
- z-score [4]: 0.492
- z-score [5]: -0.895
- z-score [6]: -0.366
- z-score [7]: -0.623 (inactive)
- z-score [8]: -0.0727
- z-score [9]: -0.496
- z-score [10]: -0.723 (inactive)
- z-score [11]: -1.18
- z-score [12]: 0.66 (inactive)
- z-score [13]: -0.692 (inactive)
- composite z-score [14]: 0.223 (inactive)
- z-score [15]: 0.178 (inactive)
- z-score [16]: 0.071 (inactive)
- z-score [17]: -0.652 (inactive)
- z-score [18]: -0.295 (inactive)
- z-score [19]: -0.693
- composite z-score [20]: -0.122

SMILES: CC(c1ccccc1)C(O)C1C=CC2C(=O)N(C)C(=O)C2N1N(c1ccccc1)c1ccccc1 (stereo not given)
- z-score [1]: -0.279
- z-score [2]: -1.94
- z-score [3]: 0.919
- z-score [4]: 0.455
- z-score [5]: 0.427
- z-score [6]: -0.288
- z-score [7]: -1.37 (inactive)
- z-score [8]: -0.17
- z-score [9]: -0.939
- z-score [10]: -0.346 (inactive)
- z-score [11]: -1.22
- z-score [12]: -0.0972 (inactive)
- z-score [13]: -1.91 (inactive)
- composite z-score [14]: -0.0374 (inactive)
- z-score [15]: 0.419 (inactive)
- z-score [16]: 0.265 (inactive)
- z-score [17]: -0.502 (inactive)
- z-score [18]: -0.0284 (inactive)
- z-score [19]: -1.8
- composite z-score [20]: -0.0918

SMILES: O=C1O[C@H](c2ccccc2)[C@H](c2ccccc2)N2[C@H]1[C@@H](C(=O)Nc1nc3ccccc3s1)[C@]1(C(=O)Nc3ccc(C#CC4(O)CCCCCC4)cc31)[C@H]2c1ccc(O)cc1
- z-score [1]: -0.0457
- z-score [2]: 0.6
- z-score [3]: -0.0827
- z-score [4]: -2.98
- z-score [5]: -4.08
- z-score [6]: -3.62
- z-score [7]: -2.4 (inactive)
- z-score [8]: -1.14
- z-score [9]: -0.676
- z-score [10]: -0.318 (inactive)
- z-score [11]: -0.629
- z-score [12]: -0.945 (inactive)
- z-score [13]: -1.55 (inactive)
- composite z-score [14]: 0.0022 (inactive)
- z-score [15]: 1.44 (inactive)
- z-score [16]: -0.124 (inactive)
- z-score [17]: -0.492 (inactive)
- z-score [18]: -0.716 (inactive)
- z-score [19]: -1.36
- composite z-score [20]: -0.0426

SMILES: O=C1C[C@@](C(=O)NC2CC2)(c2ccc([N+](=O)[O-])cc2)[C@@H](c2ccc(CO)cc2I)N1CC12CC3CC(CC(C3)C1)C2
- z-score [1]: -2.31
- z-score [2]: -0.375
- z-score [3]: -5.04
- z-score [4]: -3.83
- z-score [5]: -4.33
- z-score [6]: -2.32
- z-score [7]: -0.869 (inactive)
- z-score [8]: -1.02
- z-score [9]: -2.4
- z-score [10]: -3.35 (inactive)
- z-score [11]: -3.54
- z-score [12]: 0.579 (inactive)
- z-score [13]: -6.88 (inactive)
- composite z-score [14]: 1.59 (inactive)
- z-score [15]: 1.2 (inactive)
- z-score [16]: 2.54 (inactive)
- z-score [17]: -0.56 (inactive)
- z-score [18]: -0.869 (inactive)
- z-score [19]: -5.45
- composite z-score [20]: -0.095

SMILES: COc1ccc(C(O)C2C=CC3C(=O)N(C)C(=O)C3N2N2CCCCC2)cc1OCc1ccccc1 (stereo not given)
- z-score [1]: 0.138
- z-score [2]: -0.393
- z-score [3]: -0.888
- z-score [4]: -0.25
- z-score [5]: 0.0629
- z-score [6]: -1.8
- z-score [7]: -0.693 (inactive)
- z-score [8]: -0.813
- z-score [9]: 0.536
- z-score [10]: 2.31 (inactive)
- z-score [11]: 1.06
- z-score [12]: -1.21 (inactive)
- z-score [13]: 0.0046 (inactive)
- composite z-score [14]: 1.05 (inactive)
- z-score [15]: 0.779 (inactive)
- z-score [16]: 1.26 (inactive)
- z-score [17]: -0.738 (inactive)
- z-score [18]: -0.811 (inactive)
- z-score [19]: -2.38
- composite z-score [20]: -0.0937

SMILES: COc1cc2c(cc1OC)CN(C(=O)[C@H]1[C@@H]3C(=O)O[C@@H](c4ccccc4)[C@@H](c4ccccc4)N3[C@@H](c3ccccc3OCCO)[C@]13C(=O)Nc1ccc(C#CC4(O)CCCCCC4)cc13)CC2
- z-score [1]: 0.434
- z-score [2]: -0.0514
- z-score [3]: 1.64
- z-score [4]: -0.988
- z-score [5]: -1.93
- z-score [6]: -0.198
- z-score [7]: 0.994 (inactive)
- z-score [8]: -0.812
- z-score [9]: -1.41
- z-score [10]: -0.771 (inactive)
- z-score [11]: 0.714
- z-score [12]: 0.0302 (inactive)
- z-score [13]: -0.492 (inactive)
- composite z-score [14]: 0.682 (inactive)
- z-score [15]: 2.63 (inactive)
- z-score [16]: 2.15 (inactive)
- z-score [17]: 0.667 (inactive)
- z-score [18]: 1.61 (inactive)
- z-score [19]: 0.248
- composite z-score [20]: -0.12

SMILES: CN1C(=O)C2C=CC(C(O)C3CC=CCC3)N(Nc3ccccc3)C2C1=O (stereo not given)
- z-score [1]: -0.653
- z-score [2]: -1.14
- z-score [3]: -0.661
- z-score [4]: 0.228
- z-score [5]: -1.56
- z-score [6]: -0.965
- z-score [7]: -0.117 (inactive)
- z-score [8]: 0.116
- z-score [9]: -0.608
- z-score [10]: -0.293 (inactive)
- z-score [11]: -0.488
- z-score [12]: 0.122 (inactive)
- z-score [13]: -0.533 (inactive)
- composite z-score [14]: 0.0707 (inactive)
- z-score [15]: 0.847 (inactive)
- z-score [16]: 0.0862 (inactive)
- z-score [17]: -1.11 (inactive)
- z-score [18]: -0.196 (inactive)
- z-score [19]: -0.568
- composite z-score [20]: 0.301

SMILES: C#CCCCON=C1C[C@@H](O)[C@@H](O)[C@@H]2[C@@H]3C(=O)N(Cc4ccc5c(c4)OCO5)C(=O)[C@@H]3CC[C@@H]12
- z-score [1]: 0.347
- z-score [2]: -1.2
- z-score [3]: -0.61
- z-score [4]: 1.03
- z-score [5]: 0.351
- z-score [6]: 0.722
- z-score [7]: 1.44 (inactive)
- z-score [8]: 0.412
- z-score [9]: -1.46
- z-score [10]: 0.414 (inactive)
- z-score [11]: 0.606
- z-score [12]: 0.532 (inactive)
- z-score [13]: 0.241 (inactive)
- composite z-score [14]: 0.175 (inactive)
- z-score [15]: -0.993 (inactive)
- z-score [16]: 0.577 (inactive)
- z-score [17]: 0.571 (inactive)
- z-score [18]: 0.186 (inactive)
- z-score [19]: 1.42
- composite z-score [20]: 0.0785
